From PubChem BioAssay (NCATS)
Inconclusive results are not listed. Activity calls are given as the source filed them. Unless noted, the call rests on the fitted dose curve; in most records, active means well fitted curve in the direction sought with a large enough effect; inconclusive means small, poorly fitted or top-dose-only effect, or another doubt; inactive means no such curve, though single readings can be large; an effect the other way counts as inactive or inconclusive. Where a SMILES comes first, the peptide text is derived from it. Bridges are numbered along the chain shown (N, C = ends). [ ]: non-standard residue; d: D form. hArg = N=C(N)NCCCC[C@H](N)C(=O)O; Mpa = O=C(O)CCS

How the values were obtained:
[1] = tested on: Hek293T; experiment: Primary qHTS to identify gynecologic anti-cancer compounds using libraries of approved drugs and bioactive compounds (AID 1345084); details: Gynecologic cancer cell panel viability, ATPlite luminescence, 48 h, control line for the selectivity index; series mostly up to 57.5 µM; further: on the % scale 0 is the no-effect control and ±100 the full control effect; nearly all actives have a fitted effect of over 55% in size
In short: (§1)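 Five-concentration response, 48 h; readout is ATP-driven luciferase luminescence.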

[2] = tested on: JEG-3; experiment: as above; details: Gynecologic cancer cell panel viability, ATPlite luminescence, 48 h; series mostly up to 57.5 µM
In short: as §1

[3] = tested on: OV90; experiment: as above; details: Gynecologic cancer cell panel viability, ATPlite luminescence, 48 h; series mostly up to 57.5 µM
In short: as §1

[4] = tested on: PA-1; experiment: as above; details: Gynecologic cancer cell panel viability, ATPlite luminescence, 48 h; series mostly up to 57.5 µM
In short: as §1

[5] = tested on: SKOV3; experiment: as above; details: Gynecologic cancer cell panel viability, ATPlite luminescence, 48 h; series mostly up to 57.5 µM
In short: as §1

[6] = tested on: Tov-21-G; experiment: as above; details: Gynecologic cancer cell panel viability, ATPlite luminescence, 48 h; series mostly up to 57.5 µM
In short: as §1

[7] = tested on: Tov112D; experiment: as above; details: Gynecologic cancer cell panel viability, ATPlite luminescence, 48 h; series mostly up to 57.5 µM
In short: as §1

[8] = Drug repurposing screens with cells derived from glioblastoma tumor samples (AID 1345199); details: GBM patient neurospheres viability, ATP luminescence, 48 h; further: nearly all actives have a fitted effect of over 40% in size; further: potency means the concentration at half of the fitted maximal effect; on activity, negative = cell killing: on the % scale 0 is the no-effect control and ±100 the full control effect
In short: (§2)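 Four patient lines of CD133+ GBM neurospheres were screened at several concentrations; hits were retested in those lines plus three slower-growing GBM lines, using 48-hour treatment and ATP-based viability.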

[9] = tested on: astro; experiment: as above; details: viability, ATP luminescence, 48 h; series mostly up to 45.9 µM
In short: as §2

[10] = molecular target: Nuclear receptor subfamily 1 group I member 2 (Rattus norvegicus) (UniProt Q9R1A7); experiment: qHTS assay for small molecule activators of the rat pregnane X receptor (rPXR) signaling pathway (AID 651751; call rule not given here; further: 0% is about no effect); details: rPXR reporter cells, luciferase (One-Glo), 24 h
Chain of Nuclear receptor subfamily 1 group I member 2 (Rattus norvegicus) (Q9R1A7 whole entry, looked up): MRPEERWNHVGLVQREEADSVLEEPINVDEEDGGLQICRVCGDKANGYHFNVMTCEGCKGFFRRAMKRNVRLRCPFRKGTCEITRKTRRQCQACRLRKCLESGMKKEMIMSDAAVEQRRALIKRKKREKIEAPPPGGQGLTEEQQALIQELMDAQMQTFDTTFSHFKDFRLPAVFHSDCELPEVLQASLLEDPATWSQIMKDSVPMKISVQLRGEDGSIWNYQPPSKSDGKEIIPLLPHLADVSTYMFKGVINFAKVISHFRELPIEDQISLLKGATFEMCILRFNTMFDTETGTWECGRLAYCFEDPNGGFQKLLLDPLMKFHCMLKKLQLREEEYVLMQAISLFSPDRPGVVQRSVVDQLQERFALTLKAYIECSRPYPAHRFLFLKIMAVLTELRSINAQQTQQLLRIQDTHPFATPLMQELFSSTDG

[11] = at 45.9 µM (top of the series), tumour line B
[12] = at 45.9 µM (top of the series), tumour line D
[13] = at 46 µM (top of the series), tumour line A
[14] = at 46.1 µM (top of the series), tumour line C
[15] = at 20 µM (top of the series), tumour line C
[16] = at 21.2 µM (top of the series), tumour line B
[17] = at 21.2 µM (top of the series), tumour line D
[18] = at 21.3 µM (top of the series), tumour line A

NC(=O)CC[C@@H](N)C(=O)O
inactive: outcome [1] | outcome [2] | Potency [3] | outcome [4] | outcome [5] | outcome [6] | outcome [7] | activity, negative = cell killing [8, 11] -5.88% | activity, negative = cell killing [8, 12] 12.3% | activity, negative = cell killing [8, 13] 4.73% | activity, negative = cell killing [8, 14] 1.46% | outcome [9]

NC(N)=NCCN1CCCCCCC1
inactive: activity change, negative = cytotoxicity [1] -4.03% [at 0.462 µM] | activity change, negative = cytotoxicity [2] -3.39% [at 0.462 µM] | activity change, negative = cytotoxicity [3] -3.97% [at 0.462 µM] | activity change, negative = cytotoxicity [4] 8.5% [at 0.462 µM] | activity change, negative = cytotoxicity [5] 6.07% [at 0.462 µM] | activity change, negative = cytotoxicity [6] 1.66% [at 0.462 µM] | activity change, negative = cytotoxicity [7] 3.26% [at 0.462 µM] | activity, negative = cell killing [8, 15] -8.56% | activity, negative = cell killing [8, 16] -5.86% | activity, negative = cell killing [8, 17] 12.5% | activity, negative = cell killing [8, 18] -16.2% | outcome [9]

CC1CC(OC(=O)c2ccccc2O)CC(C)(C)C1 (centres undefined)
inactive: outcome [1] | outcome [2] | Potency [3] | outcome [4] | outcome [5] | outcome [6] | outcome [7] | activity, negative = cell killing [8, 11] -18.3% | activity, negative = cell killing [8, 12] -10.1% | activity, negative = cell killing [8, 13] -28.9% | activity, negative = cell killing [8, 14] 1.33% | outcome [9] | max response [10] 5.1%

Nc1ccncc1N
inactive: outcome [1] | outcome [2] | Potency [3] | outcome [4] | outcome [5] | outcome [6] | outcome [7] | activity, negative = cell killing [8, 11] -7.35% | activity, negative = cell killing [8, 12] -6.96% | activity, negative = cell killing [8, 13] -18.3% | activity, negative = cell killing [8, 14] -14.3% | outcome [9]

C[C@]1(Cn2ccnn2)[C@H](C(=O)O)N2C(=O)C[C@H]2S1(=O)=O
inactive: outcome [1] | outcome [2] | Potency [3] | outcome [4] | outcome [5] | outcome [6] | outcome [7] | activity, negative = cell killing [8, 11] -6.98% | activity, negative = cell killing [8, 12] -15.1% | activity, negative = cell killing [8, 13] -24.4% | activity, negative = cell killing [8, 14] -1.25% | outcome [9]

CCOC(=O)c1cccnc1
inactive: outcome [1] | outcome [2] | Potency [3] | outcome [4] | outcome [5] | outcome [6] | outcome [7] | activity, negative = cell killing [8, 11] -7.07% | activity, negative = cell killing [8, 12] -8.05% | activity, negative = cell killing [8, 13] -24.1% | activity, negative = cell killing [8, 14] 22.3% | outcome [9]

CC(=O)N[C@H]1[C@H]([C@H](O)[C@H](O)CO)OC(C(=O)O)=C[C@@H]1N=C(N)N
inactive: outcome [1] | outcome [2] | Potency [3] | outcome [4] | outcome [5] | outcome [6] | outcome [7] | activity, negative = cell killing [8, 11] -18.7% | activity, negative = cell killing [8, 12] -2.37% | activity, negative = cell killing [8, 13] -22.1% | activity, negative = cell killing [8, 14] -20.3% | outcome [9]

NC(=O)NS(=O)(=O)c1ccc(N)cc1
inactive: outcome [1] | outcome [2] | Potency [3] | outcome [4] | outcome [5] | outcome [6] | outcome [7] | activity, negative = cell killing [8, 11] -9.53% | activity, negative = cell killing [8, 12] 9.92% | activity, negative = cell killing [8, 13] -3.84% | activity, negative = cell killing [8, 14] 3.57% | outcome [9]

NC(=O)[C@@H]1CSSCCC(=O)N[C@@H](CCCCN=C(N)N)C(=O)NCC(=O)N[C@@H](CC(=O)O)C(=O)N[C@@H](Cc2c[nH]c3ccccc23)C(=O)N2CCC[C@H]2C(=O)N1 ([Mpa][hArg]GDWPC-NH2; disulfide 1-7)
inactive: outcome [1] | outcome [2] | Potency [3] | outcome [4] | outcome [5] | outcome [6] | outcome [7] | activity, negative = cell killing [8, 11] 1.12% | activity, negative = cell killing [8, 12] 4.68% | activity, negative = cell killing [8, 13] -11% | activity, negative = cell killing [8, 14] -19.2% | outcome [9]

O=C(NCC(O)CO)c1c(I)c(C(=O)NCC(O)CO)c(I)c(N(CCO)C(=O)CO)c1I (centres undefined)
inactive: outcome [1] | outcome [2] | Potency [3] | outcome [4] | outcome [5] | outcome [6] | outcome [7] | activity, negative = cell killing [8, 15] -7.07% | activity, negative = cell killing [8, 16] -9.85% | activity, negative = cell killing [8, 17] 1% | activity, negative = cell killing [8, 18] -9.08% | outcome [9]

CN1CCCN=C1COC(=O)C(O)(c1ccccc1)C1CCCCC1 (centres undefined)
active: Potency ([8]; tumour line A) 11.2 µM
inactive: outcome [1] | outcome [2] | Potency [3] | outcome [4] | outcome [5] | outcome [6] | outcome [7] | activity, negative = cell killing [8, 11] -22.5% | activity, negative = cell killing [8, 12] -25.7% | activity, negative = cell killing [8, 14] -4.53% | outcome [9]

Cn1c([N+](=O)[O-])cnc1COC(N)=O
inactive: outcome [1] | outcome [2] | Potency [3] | outcome [4] | outcome [5] | outcome [6] | outcome [7] | activity, negative = cell killing [8, 11] -9.55% | activity, negative = cell killing [8, 12] -8.48% | activity, negative = cell killing [8, 13] -18.6% | activity, negative = cell killing [8, 14] -20.8% | outcome [9]

Cc1c(C)c2c(c(C)c1OC(=O)c1cccnc1)CC[C@@](C)(CCC[C@H](C)CCC[C@H](C)CCCC(C)C)O2
inactive: outcome [1] | outcome [2] | Potency [3] | outcome [4] | outcome [5] | outcome [6] | outcome [7] | activity, negative = cell killing [8, 11] -11.4% | activity, negative = cell killing [8, 12] -0.0875% | activity, negative = cell killing [8, 13] -9.82% | activity, negative = cell killing [8, 14] -12.2% | outcome [9]

CCCCC1(COC(=O)CCC(=O)O)C(=O)N(c2ccccc2)N(c2ccccc2)C1=O
inactive: outcome [1] | outcome [2] | Potency [3] | outcome [4] | outcome [5] | outcome [6] | outcome [7] | activity, negative = cell killing [8, 15] -5.58% | activity, negative = cell killing [8, 16] -15.2% | activity, negative = cell killing [8, 17] -10.8% | activity, negative = cell killing [8, 18] -29.7% | outcome [9]
